Each structure is given as a SMILES string. Screen size: about 340,000 compounds; about 1,000 (0.29%) were called active. The sample as a whole holds a higher share of actives than the screen did. Unmarked numbers belong to inactive results.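 How the source made its calls: active means mean replicate activation score at least 90 and every replicate individually at or above 90; inconclusive means only one of the two criteria met; inactive means neither criterion met.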

The test in a line: miR-122 Renilla sensor signal increase in Huh7, primary screen, miR-122 inhibitor project, cell-based, single point, plate reader (AID 602342).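 Further: higher luciferase means less miR-122 activity so hits act as miR-122 inhibitors.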 The note with it: Huh7 miR-122 Renilla luciferase sensor, 48 h, stronger effect = higher value, neutral wells = 0, positive control = 100; at 16.7 µM unless noted.
As for `C[C@@H]1CN([C@@H](C)CO)C(=O)Cc2cc(NC(=O)Nc3ccc(F)cc3)ccc2O[C@@H]1CN(C)C`, the activation (reporter increase) was -1.94%.
As for `CN(C)C(=O)[C@@H]1[C@@H](CO)[C@@H]2Cn3c(cccc3=O)[C@H]1N2CC1CCCCC1`, the activation (reporter increase) was -3.4%.
Turning to `C[C@H](CO)N1C[C@H](C)[C@@H](CN(C)Cc2ccccc2)Oc2c(NC(=O)C3CCOCC3)cccc2C1=O`, the activation (reporter increase) was 14.3%.
For `Cc1cc(C(C)(C)C)cc(S(=O)(=O)Nc2ccc(C(=O)O)cc2)c1C`, the activation (reporter increase) is 165% [at 12.5 µM] (active).
For the compound `CC(C)NC(=O)N(C)C[C@H]1Oc2ncc(C#CC3CCCCC3)cc2C(=O)N([C@H](C)CO)C[C@@H]1C`, the activation (reporter increase) is -2.95%.
Regarding `O=C(C1CCC1)N1CCCCN2[C@H](C1)[C@@H](c1ccc(C#CC3CCCC3)cc1)[C@@H]2CO`, the activation (reporter increase) is -25.6%.
On to `COc1ccc(NS(=O)(=O)c2ccc(NC(=O)c3ccc(N(C)S(C)(=O)=O)cc3)cc2)cc1`, for which the activation (reporter increase) was 3.93% [at 12.5 µM].
As for `Cc1noc(C)c1NC(=O)N(C)C[C@H]1OCCCC[C@H](C)Oc2ccc(NC(=O)Nc3ccccc3)cc2C(=O)N([C@H](C)CO)C[C@@H]1C`, the figure is -0.276%.
As for `COc1ccc(NC(=O)N(C)C[C@H]2OCCCC[C@@H](C)Oc3ccc(NC(=O)NC4CCCCC4)cc3C(=O)N([C@@H](C)CO)C[C@H]2C)cc1`, the figure is -3.11%.
As to `O=C(CN1CCOCC1)Nc1cc(Cl)ccc1Cl`, the activation (reporter increase) was 101% [at 12.5 µM] (active).
As for `Cc1cc(C(=O)N/N=C\C(Br)=C\c2ccccc2)c(C)o1`, the activation (reporter increase) is 1.4% [at 12.5 µM].
Consider `C[C@H](CO)N1C[C@H](C)[C@H](CN(C)Cc2ccc(C(=O)O)cc2)Oc2c(NC(=O)C3CCOCC3)cccc2C1=O`, for which the activation (reporter increase) is -5.1%.
Turning to `COc1ccc(NS(=O)(=O)c2ccc(F)cc2F)cn1`, the activation (reporter increase) was -2.63% [at 12.5 µM].
On to `CC(C)c1ccc(S(=O)(=O)NC2CCCC2)cc1`, for which the activation (reporter increase) is 51.5% [at 12.5 µM].
The value for `O=S(=O)(/C=C/c1ccccc1)NCCc1ccccn1` was 73.3% [at 12.5 µM]; that for `COc1ccc(C)cc1S(=O)(=O)Nc1cccc(Cl)c1Cl` was 66.7% [at 12.5 µM].
On to `CCOC(=O)c1c(C)[nH]c(C)c1S(=O)(=O)NCCCc1ccco1`, for which the activation (reporter increase) is 128% [at 12.5 µM] (active).
Take `Cc1noc(C)c1S(=O)(=O)Nc1ccc(C(=O)O)cc1`: the activation (reporter increase) is 0.153% [at 12.5 µM].
Turning to `Cc1cc(C)cc(NS(=O)(=O)c2ccc(F)cc2)c1`, the activation (reporter increase) was 117% [at 12.5 µM] (active).
The value for `N#CCCN(C(=O)Nc1ccc(Cl)c(Cl)c1)C1CCCCC1` was -4.25% [at 12.5 µM].
On to `COc1ccc(C(=O)Nc2ccccc2C(=O)N/N=C/c2ccccc2OC)cc1`, for which the activation (reporter increase) was 115% [at 12.5 µM] (active).
As to `CCCN1C[C@H](C)[C@@H](OC)CN(C)C(=O)c2ccc(NC(=O)CC)cc2OC[C@@H]1C`, the activation (reporter increase) is 4.54%.
With `CCCC#Cc1cnc2c(c1)C(=O)N([C@H](C)CO)C[C@H](C)[C@H](CN(C)S(=O)(=O)c1cn(C)cn1)O2`, the activation (reporter increase) was -3.62%.
Regarding `CCS(=O)(=O)c1ccc(O)c(NC(=O)COc2ccc(Cl)cc2)c1`, the activation (reporter increase) is 2.08% [at 12.5 µM].
For `COc1ccc(S(=O)(=O)Nc2ccc3c(c2)C(=O)N([C@@H](C)CO)C[C@@H](C)[C@H](CN(C)C(=O)CCC(F)(F)F)OCCCC[C@H](C)O3)cc1`, the activation (reporter increase) was -1.47%.
As to `Cc1sc2ncnc(SCC(=O)NC3CCS(=O)(=O)C3)c2c1C` (stereo not given), the activation (reporter increase) was -0.478% [at 12.5 µM].
Regarding `COc1ccc(C)cc1S(=O)(=O)NC1CCCCC1`, the activation (reporter increase) was 375% [at 12.5 µM] (active).
On to `Cc1sc2ncnc(SCC(=O)Nc3ccc(CN4CCCC4)cc3)c2c1C`, for which the activation (reporter increase) was 2.95% [at 12.5 µM].
The value for `Cc1ccc(C(=O)Oc2ccc(C(=S)N3CCOCC3)cc2)cc1` was -1.88% [at 12.5 µM]; that for `COc1ccc(OC)c(-n2cc3c(=O)n(C)c(=O)n(C)c3c2)c1` was 102% [at 12.5 µM] (active); that for `O=C(C[C@@H]1C[C@@H]2c3cc(NC(=O)Nc4ccccc4F)ccc3O[C@@H]2[C@H](CO)O1)NCCc1ccccc1` was -2.6%.
With `COc1ccccc1C#Cc1cnc2c(c1)C(=O)N([C@@H](C)CO)C[C@H](C)[C@@H](CN(C)C(=O)CC1CC1)O2`, the activation (reporter increase) is -1.03%.
Take `O=C(/C=C(O)/C=C/c1ccc(O)cc1)/C=C/c1ccc(O)cc1`: the activation (reporter increase) is 140% [at 12.5 µM] (active).
With `O=C(CCc1ccc(S(=O)(=O)NC2CCCCC2)cc1)NCc1ccccc1`, the activation (reporter increase) is 101% [at 12.5 µM] (active).
As for `Cc1noc(C)c1S(=O)(=O)NCCc1ccc(S(N)(=O)=O)cc1`, the figure is -7.32% [at 12.5 µM].
As for `Cc1cc(-c2ccc(C)c(S(=O)(=O)Nc3ccc(S(N)(=O)=O)cc3)c2)on1`, the activation (reporter increase) was 5.41% [at 12.5 µM].
As for `COc1ccc(N2CC(NS(=O)(=O)c3ccc4ccccc4c3)CC2=O)cc1` (stereo not given), the activation (reporter increase) was -5.35% [at 12.5 µM].
In the case of `CC(=O)N(C)C[C@H]1Oc2ncc(-c3cccc(F)c3)cc2C(=O)N([C@@H](C)CO)C[C@H]1C`, the activation (reporter increase) was -3.49%.
As for `CNC(=O)C[C@@H]1CC[C@@H]2[C@H](COC[C@H](O)CN2Cc2ccc(C(F)(F)F)cc2)O1`, the activation (reporter increase) is 1.05%.
As to `COc1ccc(CNS(=O)(=O)c2cc(-c3cc(C)no3)ccc2C(C)C)cc1`, the activation (reporter increase) was 200% [at 12.5 µM] (active).
In the case of `O=C(NNC(=O)C1CCC1)c1ccccc1`, the activation (reporter increase) is 1.59% [at 12.5 µM].
As for `Cn1c(=O)c2cn(-c3cccc4ccccc34)cc2n(C)c1=O`, the activation (reporter increase) was -1.8% [at 12.5 µM].
Take `O=S(=O)(NCCc1ccccn1)c1cc(Cl)cc(Cl)c1O`: the activation (reporter increase) was -4.9% [at 12.5 µM].
Consider `COc1ccc(S(=O)(=O)Nc2ccc3c(c2)OCO3)cc1Cl`, for which the activation (reporter increase) is 37.2% [at 12.5 µM].
As for `C[C@H]1CCCCO[C@@H](CN(C)C(=O)Nc2cccc3ccccc23)[C@@H](C)CN([C@@H](C)CO)C(=O)c2cc(NS(=O)(=O)c3cn(C)cn3)ccc2O1`, the activation (reporter increase) was -0.833%.
For the compound `CN1C(=O)c2cc(NC(=O)c3ccc(F)c(F)c3)ccc2OC[C@H]2O[C@@H](CC(=O)N3CCCCC3)CC[C@H]21`, the activation (reporter increase) was -8.45%.
As to `Cc1ccc(NS(=O)(=O)c2ccc(C(C)(C)C)cc2)cn1`, the activation (reporter increase) was 23.7% [at 12.5 µM].
The value for `COc1ccc(OCC(=O)NCCc2ccc(S(N)(=O)=O)cc2)cc1` was -15.2% [at 12.5 µM].
`COc1ccc(NS(=O)(=O)c2ccc(NC(=S)NC(=O)CC(C)C)cc2)cc1`: the activation (reporter increase) was 161% [at 12.5 µM] (active).
As for `Cn1cnc([N+](=O)[O-])c1Sc1n[nH]c(N)n1`, the activation (reporter increase) is -3.18% [at 12.5 µM].

For the origin of these results see PubChem BioAssay AID602342 (Broad Institute, 2012).
